# Shiga inhibitor = blocks Shiga toxin action in Vero cells. Vero cells, Shiga toxin protein synthesis inhibition reporter. inhibition, % at 38.7 µM. 290,000 compounds, 9.2% hits. AID 2315; in the data active = inhibition mostly above about 28%, no sharp cut-off; inactive = mostly below about 43%; note: 0% is about no effect
# Cycloheximide cs = counter-screen hit for Shiga toxin inhibitors, cycloheximide; 300,000 compounds, 12% hits; cell reporter, cycloheximide protein synthesis inhibition counterscreen; AID 2314; max response, %; in the data active = max response mostly above about 13%, no sharp cut-off; inactive = mostly below about 14%; note: read at 38.3 µM for the half of the compounds with a filed dose; 0% is about no effect
# HCMV inh = inhibitors of human cytomegalovirus | HFF cells, HCMV-luciferase reporter, 72 h; active compounds read low | activity change, negative = inhibition, % at 57.5 µM | 410,000 compounds, 4.5% hits; in the data active = activity change below about -60%; inconclusive = no clear call, values can overlap the other calls; inactive = above about -39%; note: % is set by controls: 0 for no effect and ±100 for the full control effect
#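 Cell-based, HFFs, 1000 cells/well, 16 h 37C; cpds in DMSO + HCMV-luc, MOI 1 PFU/cell; 72 h 37C; OneGlo luminescence after 5 min RT; norm. to buffer vs Salinomycin 10uM.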
# Pf growth 48h = P. falciparum growth inhibition at 48 hours (one generation); P. falciparum luciferase growth in erythrocytes, 48 h; Potency, µM (series often up to 28.7 µM), for the others: at the top dose activity change, negative = inhibition, hits mostly inhibitors; 310,000 compounds, 5.9% hits; note: potency is the fitted concentration of half-maximal effect; % is set by controls: 0 for no effect and ±100 for the full control effect
#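 Luciferase-expressing P. falciparum in infected erythrocytes (2% hematocrit, 0.1% parasitemia final) in RPMI 1640/0.5% Albumax were exposed to compound for 48 hours at 37 C, 5% CO2; growth read as luminescence.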
# Pf growth 96h = P. falciparum growth inhibition at 96 hours | 320,000 compounds, 6.9% hits | Potency, µM (titrated, usually from 28.7 µM), inactives show at the highest dose activity change, negative = inhibition, most hits filed as inhibitors | P. falciparum luciferase reporter growth, 96 h | AID 504834; note: potency is the fitted concentration of half-maximal effect; % is set by controls: 0 for no effect and ±100 for the full control effect
#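 Delayed-death screen, second-generation endpoint: infected erythrocytes, 2% hematocrit, 0.05% parasitemia final; 96 hours at 37 C, 5% CO2; luciferase detection reagent; luminescence decrease equals reduced growth.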
# An asterisk follows results filed as active; ? = inconclusive; . = no result given; [ ] = remark or other dose. Rows were chosen to be rich in hits. Some 20% of all compounds tested hit in one or more screens of this group. Unless noted, calls come from the whole dose curve; as a rule, active = well fitted inhibition curve with a large enough effect; inconclusive = small, poorly fitted or top-dose-only effect, or another doubt; inactive = no such curve, though single readings can be large or run the other way.
SMILES,Shiga inhibitor,Cycloheximide cs,HCMV inh,Pf growth 48h,Pf growth 96h
CCCC(=O)Nc1ccc(C(=O)N/N=C/c2ccc([N+](=O)[O-])o2)cc1,15,9,-95*,-92%,1.7µM*
COc1ccc(-c2nc(S(=O)(=O)c3ccc(Cl)cc3)c(N3CCCCCC3)o2)cc1,.,.,-7,.,.
Cc1ccc(C(=O)c2cc(Br)ccc2N)cc1,45*,22*,-26,35%,1.7µM*
COc1ccc(CCNC(=O)COC(=O)/C=C/c2ccc(OCC#N)c(OC)c2)cc1OC,17,-4,87,-21%,-33%
COc1cc(OC)cc(C(=O)Nc2cc(C)on2)c1,15,-3,9,4%,143%
COc1ccc(CC(=O)NNC(=O)CSc2ccc(C)cc2)cc1,-20,-2,?,18%,?
Cc1nn(-c2ccccc2)c(N2CCCC2)c1/C=N/NC(=S)Nc1ccccc1C(F)(F)F,7,-3,?,?,4.7µM*
CC(=O)c1ccc2c(c1)OCO2,24,-2,19,-4%,-4%
CC(C)(C)c1ccc(N2C(=O)CSC2c2cccnc2)cc1 (centres undefined),-2,-1,-22,1.2µM*,?
C#CCOCCOCCOCCNc1nc(N2CCN(C(=O)[C@H]([C@@H](C)CC)n3cc(CCCCN)nn3)CC2)nc(N2CCN(C(=O)[C@H](CCCCN)n3cc(CCCC)nn3)CC2)n1,.,.,11,?,-27%
Cc1ccc(Nc2ncnc(N)n2)cc1C,50*,26*,-39,-44%,4.1µM*
CC1CCCN(C(=O)c2ccc(OC3CCN(CCc4ccccc4)CC3)cc2)C1 (centres undefined),3,-1,5,?,1%
CCNc1nc(NCC)nc(N/N=C/c2ccc(N(C)C)cc2)n1,11,5,-33,13µM*,?
NC(=O)c1ccc(NC(=O)COC(=O)CC23CC4CC(CC(Br)(C4)C2)C3)cc1,.,.,3,.,.
COc1ccc(N2CCN(S(=O)(=O)c3ccc4c(c3)C(C(C)C)C(=O)N4)CC2)cc1 (centres undefined),.,.,-20,.,.
CCCCOC(=O)CSc1nnc(-c2ccc(Cl)cc2Cl)o1,22,-2,-32,9%,56%
COc1ccc(N2CCN(C(=O)c3cc(S(=O)(=O)N4CCCCCC4)ccc3OC)CC2)cc1,.,.,-10,12µM*,?
O=C1NC[C@@H](CCCCN2C[C@H](Cc3ccccc3)N(CCC3CCCCC3)C(=O)C2=O)N(CC2CCCCC2)C1=O,.,.,-17,.,.
O=C(O)COc1ccccc1/C=N/NC(=O)c1ccc(F)cc1,3,3,-27,23%,16%
CCN(Cc1ccccc1)S(=O)(=O)c1ccc(C(=O)Nc2nnc(-c3ccccc3OC)o2)cc1,1,-1,-61*,.,.
CCOc1ccc(S(=O)(=O)N/N=C2/CCCC(=O)C2)cc1,-3,-3,9,1%,4%
O=C(CNc1ccccc1)Nc1ccc(F)cc1,118*,75*,145,224%,.
COC1C=CC=C(C)C(=O)NC2=CC(=O)C(N)=C(CC(C)CC(OC)C(O)C(C)C=C(C)C1OC(N)=O)C2=O (centres undefined),.,.,-98*,.,.
CSc1nsc(SCC(=O)Nc2ccccc2F)n1,58*,31*,20,27%,42%
Cc1cc(Br)c(OCc2ccc(C(=O)N/N=C3\CC(=O)CC(C)(C)C3)cc2)c(Br)c1,-14,1,-20,?,0%
SMILES,Shiga inhibitor,Cycloheximide cs,HCMV inh,Pf growth 48h,Pf growth 96h
O=C(c1ccco1)N1CCN(c2ncnc3c2nnn3Cc2ccccc2Cl)CC1,-9,8,-32,12µM*,-24%
CCc1ccc(NC(=O)CSc2nccn2C2CCCC2)cc1,.,.,2,.,.
CCc1cccc2c(C=C(C#N)C#N)cn(CC(=O)N3CCCC3)c12,-12,1,-19,-17%,38%
O=C(CC(=O)Nc1ccccn1)Nc1ccccn1,15,18*,-8,144%,9.3µM*
COc1ccc(CN(C)C(=O)CCNS(=O)(=O)c2ccccc2)c(OC)c1,.,.,31,.,.
CCc1ccc(N2CSC3=C(C#N)C(c4cccs4)CC(=O)N3C2)cc1 (centres undefined),35,15*,.,26%,.
CC(C)N(C(=O)Cn1cc(S(=O)(=O)Cc2ccc(Br)cc2)c2ccccc21)C(C)C,.,.,-33,.,.
O=C(NCCc1ccccc1)Nc1ccc2c(c1)OCO2,156*,61*,21,0%,16%
Cc1cc(NC(=O)c2cc(-c3ccccc3)on2)no1,-11,-4,-14,53%,44%
CCCCc1c(O)nc(SCC(=O)N2CCOCC2)n(-c2ccccc2OC)c1=O,-16,-2,9,-18%,47%
COc1cc(OC)cc(C(=O)OCC(=O)NCc2ccco2)c1,.,.,-11,7%,22%
O=C(Nc1ccc(S(=O)(=O)NCc2ccco2)cc1)c1ccc2ccccc2n1,51*,89*,-22,?,.
CC(=O)N1c2ccc(S(=O)(=O)NC(CC(=O)O)c3ccc(Br)cc3)cc2CC1C (centres undefined),-6,2,0,10%,18%
CC(=O)Nc1cccc(NC(=O)COc2ccc3c(c2)CCC3)c1,.,.,-9,52%,-24%
Oc1c(CNc2ccccc2)cc(COCc2ccccc2)c2cccnc12,.,.,-100*,1.2µM*,3.3µM*
COC(=O)c1c(NC(=O)C2CCCCC2)sc2c1CC(C)(C)NC2(C)C,-5,-3,-13,15%,86%
COc1cccc(C(=O)Nc2cccc(-c3cn4ccsc4n3)c2)c1OC,.,.,84,.,.
O=C1OCc2ccc(NC(=O)c3ccccc3C(=O)O)cc21,58*,34*,11,3%,16%
CCCC(=O)N/C(N)=N/c1nc2ccccc2o1,87*,51*,23,273%,421%
COc1ccccc1OCCn1cc(C(=O)O)c2ccccc21,22,1,-28,7%,1%
COc1ccc(/C=C/C(=O)c2cc(F)ccc2OC(=O)c2ccccc2OC)cc1OC,-4,17,-97*,?,?
C=CCc1cccc(CNc2nc3ccccc3n2CC)c1O,-9,-1,-20,15µM*,.
CC(=O)N1CCN(c2ccc(NC(=O)c3ccc(N4CCCC4)c([N+](=O)[O-])c3)cc2Cl)CC1,-8,10,-71*,12µM*,?
CCOC(=O)N(C)C[C@H]1OCc2cnnn2CCCC(=O)N([C@@H](C)CO)C[C@@H]1C,.,.,30,.,.
COc1ccc(/C=C/C(=O)c2cc(Br)ccc2O)cc1OC,9,-3,-26,-24%,?
Cc1cc(NC(=O)CCc2ccc(-c3ccccc3)o2)no1,-4,8,-102*,?,0%
Nc1c(C(=O)N2CCOCC2)sc2nc3c(cc12)CCCC3,21,18*,?,20%,40%
COc1ccccc1CNC(=O)C1CC(c2ccccc2[N+](=O)[O-])=NO1 (centres undefined),96*,41*,86,35%,11%
COc1cccc(CCNC(=O)c2cnc3sc(N4CCCC4)nn3c2=O)c1,.,.,-10,.,.
